Source: the supplement of paper PMC11732987, “Enantioselective OTUD7B fragment discovery through chemoproteomics screening and high-throughput optimisation” (Communications Chemistry, 2025)

Experiments:
Assay in all cases: log2 ratio of Biotin-Ahx-Ub-VS probe labelling (fragment/DMSO); higher = less target engagement (more negative = stronger competition), active = hit call of the paper (q ≤ 0.05, log2 ratio ≤ -1)
Settings in all cases: compound concentration: 200 uM; treatment time: 3 h
USP9X = USP9X (UniProt Q93008)
Chain of USP9X (Q93008 whole entry, the tested form may be a part): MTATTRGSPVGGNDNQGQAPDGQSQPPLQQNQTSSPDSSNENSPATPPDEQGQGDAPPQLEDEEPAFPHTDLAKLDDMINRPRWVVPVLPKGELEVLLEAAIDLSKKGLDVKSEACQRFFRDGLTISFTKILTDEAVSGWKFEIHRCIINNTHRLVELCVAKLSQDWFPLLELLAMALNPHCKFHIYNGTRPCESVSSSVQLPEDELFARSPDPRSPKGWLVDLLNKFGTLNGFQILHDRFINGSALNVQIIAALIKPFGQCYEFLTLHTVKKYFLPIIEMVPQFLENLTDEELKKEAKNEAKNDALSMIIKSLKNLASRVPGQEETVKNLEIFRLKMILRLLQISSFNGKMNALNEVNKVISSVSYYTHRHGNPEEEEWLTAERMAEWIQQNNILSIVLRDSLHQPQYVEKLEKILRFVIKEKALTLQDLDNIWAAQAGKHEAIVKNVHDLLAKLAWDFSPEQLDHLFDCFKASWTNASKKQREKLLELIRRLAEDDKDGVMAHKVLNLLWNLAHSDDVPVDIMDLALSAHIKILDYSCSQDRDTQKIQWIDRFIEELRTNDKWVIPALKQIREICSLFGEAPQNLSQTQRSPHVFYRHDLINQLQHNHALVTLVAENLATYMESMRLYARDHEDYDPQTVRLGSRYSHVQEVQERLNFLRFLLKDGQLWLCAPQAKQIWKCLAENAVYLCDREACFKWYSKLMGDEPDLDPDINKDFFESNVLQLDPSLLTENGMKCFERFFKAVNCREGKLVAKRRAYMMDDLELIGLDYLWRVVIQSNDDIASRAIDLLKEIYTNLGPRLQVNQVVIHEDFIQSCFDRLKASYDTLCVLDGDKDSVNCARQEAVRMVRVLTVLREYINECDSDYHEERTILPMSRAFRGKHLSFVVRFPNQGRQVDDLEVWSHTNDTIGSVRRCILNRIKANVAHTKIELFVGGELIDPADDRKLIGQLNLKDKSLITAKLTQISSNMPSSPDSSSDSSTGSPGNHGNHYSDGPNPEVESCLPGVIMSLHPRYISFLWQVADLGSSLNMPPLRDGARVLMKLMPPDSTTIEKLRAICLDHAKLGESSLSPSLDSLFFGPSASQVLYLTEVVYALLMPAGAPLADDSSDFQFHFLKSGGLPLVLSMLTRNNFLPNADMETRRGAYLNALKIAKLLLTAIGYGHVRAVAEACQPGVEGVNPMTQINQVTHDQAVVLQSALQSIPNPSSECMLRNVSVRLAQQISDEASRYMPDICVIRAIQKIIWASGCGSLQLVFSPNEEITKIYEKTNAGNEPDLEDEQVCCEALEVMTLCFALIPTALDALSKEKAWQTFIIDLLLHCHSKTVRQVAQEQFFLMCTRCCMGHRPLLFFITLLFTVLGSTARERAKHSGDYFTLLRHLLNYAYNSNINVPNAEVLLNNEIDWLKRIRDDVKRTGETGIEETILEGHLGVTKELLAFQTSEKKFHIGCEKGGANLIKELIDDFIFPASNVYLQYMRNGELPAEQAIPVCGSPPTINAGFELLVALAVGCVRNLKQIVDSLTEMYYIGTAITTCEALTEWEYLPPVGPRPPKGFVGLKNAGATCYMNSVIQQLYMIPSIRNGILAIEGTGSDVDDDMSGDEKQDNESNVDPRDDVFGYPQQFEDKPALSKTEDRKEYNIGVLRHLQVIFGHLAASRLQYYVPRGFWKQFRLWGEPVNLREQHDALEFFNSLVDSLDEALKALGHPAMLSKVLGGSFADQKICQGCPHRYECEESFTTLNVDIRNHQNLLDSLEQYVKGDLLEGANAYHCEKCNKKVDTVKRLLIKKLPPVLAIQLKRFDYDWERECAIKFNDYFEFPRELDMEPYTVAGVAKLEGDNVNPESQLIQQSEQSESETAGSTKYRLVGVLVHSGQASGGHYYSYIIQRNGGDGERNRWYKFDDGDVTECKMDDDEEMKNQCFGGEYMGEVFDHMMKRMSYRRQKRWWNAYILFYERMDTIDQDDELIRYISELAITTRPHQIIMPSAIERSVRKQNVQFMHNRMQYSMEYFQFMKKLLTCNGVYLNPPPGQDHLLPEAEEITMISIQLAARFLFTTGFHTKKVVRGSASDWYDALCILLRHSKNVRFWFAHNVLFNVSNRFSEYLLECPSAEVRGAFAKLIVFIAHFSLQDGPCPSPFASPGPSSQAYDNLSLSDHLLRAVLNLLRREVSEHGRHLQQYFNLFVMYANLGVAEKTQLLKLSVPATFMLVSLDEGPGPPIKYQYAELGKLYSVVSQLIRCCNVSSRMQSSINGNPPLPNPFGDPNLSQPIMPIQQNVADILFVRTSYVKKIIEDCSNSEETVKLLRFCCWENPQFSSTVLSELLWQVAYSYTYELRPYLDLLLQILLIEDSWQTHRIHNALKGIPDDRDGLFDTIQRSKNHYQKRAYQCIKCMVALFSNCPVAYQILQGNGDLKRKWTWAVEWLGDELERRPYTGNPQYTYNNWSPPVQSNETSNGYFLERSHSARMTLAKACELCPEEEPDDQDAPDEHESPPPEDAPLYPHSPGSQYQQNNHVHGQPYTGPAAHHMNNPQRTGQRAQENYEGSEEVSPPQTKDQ
Procedure, shortened: (§1)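 HEK293T lysate (495 µg per sample, in Tris/CHAPS/IGEPAL buffer with protease inhibitors) was exposed in triplicate for 3 h to fragment at 200 µM or to vehicle, then to Biotin-Ahx-Ub-VS at 0.5 µM final for 1 h. Labelled DUBs were enriched on NeutrAvidin, digested with LysC and trypsin, and analysed by diaPASEF LC-MS/MS. Spectronaut label-free quantities were normalised to the global median, and values are average log2 ratios of fragment over vehicle from an unpaired t-test. Only proteins with ≥2 unique peptides were used.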

UniProt O00487 = target: UniProt O00487
Chain of UniProt O00487 (O00487 whole entry): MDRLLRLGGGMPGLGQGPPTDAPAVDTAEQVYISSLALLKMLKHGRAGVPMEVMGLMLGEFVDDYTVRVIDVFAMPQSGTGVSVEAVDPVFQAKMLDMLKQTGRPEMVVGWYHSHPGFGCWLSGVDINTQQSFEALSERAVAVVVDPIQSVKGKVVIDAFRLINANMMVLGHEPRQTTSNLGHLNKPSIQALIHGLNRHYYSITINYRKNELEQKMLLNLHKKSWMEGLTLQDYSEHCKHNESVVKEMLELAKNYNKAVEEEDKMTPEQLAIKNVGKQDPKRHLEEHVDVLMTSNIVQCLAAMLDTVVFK
Procedure, shortened: as §1

UniProt O00507 = target: UniProt O00507
Procedure, shortened: as §1

UniProt P51784 = target: UniProt P51784
Chain of UniProt P51784 (P51784 whole entry): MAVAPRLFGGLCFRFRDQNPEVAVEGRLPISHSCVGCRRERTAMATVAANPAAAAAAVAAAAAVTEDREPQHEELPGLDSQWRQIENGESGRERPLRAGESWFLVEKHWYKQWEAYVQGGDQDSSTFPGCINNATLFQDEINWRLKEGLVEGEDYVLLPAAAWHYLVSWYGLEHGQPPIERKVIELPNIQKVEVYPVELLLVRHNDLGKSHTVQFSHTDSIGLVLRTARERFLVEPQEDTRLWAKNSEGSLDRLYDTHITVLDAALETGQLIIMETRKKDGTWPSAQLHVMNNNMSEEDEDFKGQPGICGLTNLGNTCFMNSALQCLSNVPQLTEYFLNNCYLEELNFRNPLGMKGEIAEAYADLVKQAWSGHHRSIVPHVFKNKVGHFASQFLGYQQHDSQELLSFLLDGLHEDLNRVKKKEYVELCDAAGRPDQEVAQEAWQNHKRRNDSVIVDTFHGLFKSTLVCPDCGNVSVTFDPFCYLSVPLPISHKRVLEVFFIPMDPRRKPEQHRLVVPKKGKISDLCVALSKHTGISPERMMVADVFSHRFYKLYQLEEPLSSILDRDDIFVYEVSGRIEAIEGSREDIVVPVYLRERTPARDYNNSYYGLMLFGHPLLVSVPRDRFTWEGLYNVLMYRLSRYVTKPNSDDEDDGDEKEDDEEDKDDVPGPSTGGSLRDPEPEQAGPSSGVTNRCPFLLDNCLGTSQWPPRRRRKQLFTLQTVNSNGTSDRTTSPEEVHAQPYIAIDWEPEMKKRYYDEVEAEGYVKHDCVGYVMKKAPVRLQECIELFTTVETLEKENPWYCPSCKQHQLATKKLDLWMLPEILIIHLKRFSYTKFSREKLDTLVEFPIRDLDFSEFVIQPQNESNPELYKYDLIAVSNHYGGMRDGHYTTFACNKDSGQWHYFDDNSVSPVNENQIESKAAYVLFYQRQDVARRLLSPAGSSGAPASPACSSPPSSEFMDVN
Procedure, shortened: as §1

UniProt Q5T2D3 = target: T1, UniProt Q5T2D3
T1 sequence (whole entry): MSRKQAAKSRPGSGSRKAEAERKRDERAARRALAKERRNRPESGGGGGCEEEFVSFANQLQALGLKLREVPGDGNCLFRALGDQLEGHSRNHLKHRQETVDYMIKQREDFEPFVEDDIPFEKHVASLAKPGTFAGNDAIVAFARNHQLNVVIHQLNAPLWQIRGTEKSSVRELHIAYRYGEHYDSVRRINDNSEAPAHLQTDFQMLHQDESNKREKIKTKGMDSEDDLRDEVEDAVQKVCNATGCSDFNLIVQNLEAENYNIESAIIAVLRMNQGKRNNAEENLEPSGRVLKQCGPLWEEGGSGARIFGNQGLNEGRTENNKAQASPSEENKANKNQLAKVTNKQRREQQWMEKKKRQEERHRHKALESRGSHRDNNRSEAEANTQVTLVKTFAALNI
Procedure, shortened: as §1

UniProt Q8TE49 = target: T2, UniProt Q8TE49
T2 sequence (whole entry): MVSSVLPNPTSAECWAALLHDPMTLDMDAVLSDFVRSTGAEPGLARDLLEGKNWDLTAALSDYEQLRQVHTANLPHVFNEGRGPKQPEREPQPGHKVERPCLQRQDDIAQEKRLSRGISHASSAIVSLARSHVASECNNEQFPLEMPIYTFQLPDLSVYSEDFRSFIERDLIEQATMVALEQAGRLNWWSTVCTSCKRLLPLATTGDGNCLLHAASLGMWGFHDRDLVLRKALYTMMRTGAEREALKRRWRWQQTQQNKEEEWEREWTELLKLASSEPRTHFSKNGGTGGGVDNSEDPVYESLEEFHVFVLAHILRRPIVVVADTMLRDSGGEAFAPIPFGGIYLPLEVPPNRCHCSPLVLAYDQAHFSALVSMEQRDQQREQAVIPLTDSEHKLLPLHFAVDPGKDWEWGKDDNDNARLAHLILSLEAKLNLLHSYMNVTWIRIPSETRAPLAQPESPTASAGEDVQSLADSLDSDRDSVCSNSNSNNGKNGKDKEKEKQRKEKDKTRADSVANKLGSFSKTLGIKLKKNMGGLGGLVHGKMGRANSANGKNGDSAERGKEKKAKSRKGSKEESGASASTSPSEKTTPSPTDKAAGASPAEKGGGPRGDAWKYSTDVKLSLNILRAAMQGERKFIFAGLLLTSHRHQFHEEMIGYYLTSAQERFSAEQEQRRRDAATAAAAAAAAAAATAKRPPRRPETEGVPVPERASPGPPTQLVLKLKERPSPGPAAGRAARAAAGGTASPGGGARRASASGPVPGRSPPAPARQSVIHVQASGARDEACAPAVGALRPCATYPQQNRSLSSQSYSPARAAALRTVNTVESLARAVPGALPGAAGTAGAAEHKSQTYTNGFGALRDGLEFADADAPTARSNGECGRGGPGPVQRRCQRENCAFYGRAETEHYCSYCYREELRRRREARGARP
Procedure, shortened: as §1

UniProt Q9P2H5 = target: T3, UniProt Q9P2H5
T3 sequence (whole entry): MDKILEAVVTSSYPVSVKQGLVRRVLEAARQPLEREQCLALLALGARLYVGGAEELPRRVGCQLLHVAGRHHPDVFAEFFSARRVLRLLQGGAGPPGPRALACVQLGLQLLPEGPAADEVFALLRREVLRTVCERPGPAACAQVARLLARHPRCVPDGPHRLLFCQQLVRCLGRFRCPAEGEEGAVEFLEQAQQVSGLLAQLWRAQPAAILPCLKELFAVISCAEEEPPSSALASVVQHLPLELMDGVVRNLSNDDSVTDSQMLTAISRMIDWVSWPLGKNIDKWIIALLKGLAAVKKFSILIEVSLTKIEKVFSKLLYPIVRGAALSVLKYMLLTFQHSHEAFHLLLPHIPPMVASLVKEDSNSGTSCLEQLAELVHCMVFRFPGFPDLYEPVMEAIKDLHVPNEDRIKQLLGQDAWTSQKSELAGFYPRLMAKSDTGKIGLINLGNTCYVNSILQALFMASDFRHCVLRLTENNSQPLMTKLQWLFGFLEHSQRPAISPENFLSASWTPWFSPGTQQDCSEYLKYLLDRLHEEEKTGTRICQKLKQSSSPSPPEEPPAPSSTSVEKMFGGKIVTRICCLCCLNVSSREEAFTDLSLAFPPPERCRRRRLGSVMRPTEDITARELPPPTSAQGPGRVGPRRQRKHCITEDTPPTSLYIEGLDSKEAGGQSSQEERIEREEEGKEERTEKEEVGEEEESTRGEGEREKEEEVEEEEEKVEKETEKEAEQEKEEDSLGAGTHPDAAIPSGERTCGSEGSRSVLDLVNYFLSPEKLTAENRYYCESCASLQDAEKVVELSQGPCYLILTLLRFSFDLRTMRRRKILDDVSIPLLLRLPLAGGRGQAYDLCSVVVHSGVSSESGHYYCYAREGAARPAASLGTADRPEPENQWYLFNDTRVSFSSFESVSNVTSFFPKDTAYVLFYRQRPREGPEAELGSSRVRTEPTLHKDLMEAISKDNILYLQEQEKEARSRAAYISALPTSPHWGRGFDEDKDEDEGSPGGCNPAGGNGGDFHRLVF
Procedure, shortened: as §1

UniProt Q9UGI0 = target: T4, UniProt Q9UGI0
T4 sequence (whole entry): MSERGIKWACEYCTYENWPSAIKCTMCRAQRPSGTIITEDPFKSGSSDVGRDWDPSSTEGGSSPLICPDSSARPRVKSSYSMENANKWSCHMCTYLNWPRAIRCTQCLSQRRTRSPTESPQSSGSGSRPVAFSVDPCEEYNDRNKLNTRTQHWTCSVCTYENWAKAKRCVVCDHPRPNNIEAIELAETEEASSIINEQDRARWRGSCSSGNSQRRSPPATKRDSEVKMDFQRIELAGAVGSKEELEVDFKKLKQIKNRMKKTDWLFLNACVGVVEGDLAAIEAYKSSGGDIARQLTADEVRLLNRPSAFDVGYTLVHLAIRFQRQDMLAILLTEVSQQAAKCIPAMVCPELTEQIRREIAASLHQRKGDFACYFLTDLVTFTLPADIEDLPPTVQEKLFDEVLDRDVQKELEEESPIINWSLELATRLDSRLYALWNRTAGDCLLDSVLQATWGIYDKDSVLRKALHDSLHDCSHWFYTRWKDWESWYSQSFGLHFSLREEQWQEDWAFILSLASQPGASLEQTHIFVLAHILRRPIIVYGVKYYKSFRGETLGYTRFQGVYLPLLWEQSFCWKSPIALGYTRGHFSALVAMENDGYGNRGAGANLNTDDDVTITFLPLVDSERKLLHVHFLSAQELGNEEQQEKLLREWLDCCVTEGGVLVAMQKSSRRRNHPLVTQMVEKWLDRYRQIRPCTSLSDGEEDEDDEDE
Procedure, shortened: as §1

YOD1 = target: T5, YOD1 (UniProt Q5VVQ6)
T5 sequence (whole entry): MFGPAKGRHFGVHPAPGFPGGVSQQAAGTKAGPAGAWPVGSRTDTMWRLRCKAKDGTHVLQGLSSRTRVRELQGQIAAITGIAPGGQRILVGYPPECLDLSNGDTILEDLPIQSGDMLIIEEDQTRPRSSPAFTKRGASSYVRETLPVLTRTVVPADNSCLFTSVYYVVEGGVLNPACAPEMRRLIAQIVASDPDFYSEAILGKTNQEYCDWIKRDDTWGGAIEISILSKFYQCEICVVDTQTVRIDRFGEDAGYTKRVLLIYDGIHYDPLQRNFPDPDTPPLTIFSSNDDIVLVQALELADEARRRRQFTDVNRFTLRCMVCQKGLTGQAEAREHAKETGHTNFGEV
Procedure, shortened: as §1

Measured: log2 ratio of Biotin-Ahx-Ub-VS probe labelling

O=C(CCl)N1c2ccccc2NC(=O)C12CCCC2
inactive: USP9X -0.316 | UniProt O00487 0.0785 | UniProt O00507 -0.37 | UniProt P51784 0.258 | UniProt Q5T2D3 -0.0754 | UniProt Q8TE49 -0.35 | UniProt Q9P2H5 0.0618 | UniProt Q9UGI0 -0.0496 | YOD1 -0.0709
